# Source: PMC11006913
# Residue numbers refer to the chain shown, from its start.
# How the values were obtained:
# Assay in all cases: PBM; 200 nM protein, PBS
# Conditions in all cases: dsDNA, one strand shown
# [1] = biological target: T1, PAX4 (Homo sapiens, UniProt O43316 9-242, F177V)
# T1 sequence: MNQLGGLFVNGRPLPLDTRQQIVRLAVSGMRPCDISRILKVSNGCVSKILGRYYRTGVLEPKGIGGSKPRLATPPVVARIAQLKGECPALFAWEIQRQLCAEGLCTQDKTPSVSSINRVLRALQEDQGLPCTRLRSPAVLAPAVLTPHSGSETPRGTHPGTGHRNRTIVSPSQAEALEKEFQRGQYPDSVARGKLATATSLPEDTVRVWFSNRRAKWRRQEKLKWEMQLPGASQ
# [2] = biological target: HOXA4 (Homo sapiens, UniProt Q00056 201-287)
# HOXA4 (Homo sapiens, UniProt Q00056 201-287), sequence (Q00056 201-287): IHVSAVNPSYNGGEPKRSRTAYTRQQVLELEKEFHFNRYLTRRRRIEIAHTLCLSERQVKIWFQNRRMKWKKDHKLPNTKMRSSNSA
# [3] = biological target: HOXC10 (Homo sapiens, UniProt Q9NYD6 254-340, K271E)
# HOXC10, sequence (Q9NYD6 254-340 K271E): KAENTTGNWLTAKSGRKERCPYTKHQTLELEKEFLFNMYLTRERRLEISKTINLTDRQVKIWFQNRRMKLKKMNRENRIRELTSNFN
# [4] = biological target: MSX2 (Homo sapiens, UniProt P35548 130-214)
# MSX2 (Homo sapiens, UniProt P35548 130-214), sequence (P35548 130-214): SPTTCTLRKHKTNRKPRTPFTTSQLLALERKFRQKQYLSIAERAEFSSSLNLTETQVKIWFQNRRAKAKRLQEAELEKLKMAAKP
# [5] = biological target: ALX3 (Homo sapiens, UniProt O95076 139-225)
# ALX3 (Homo sapiens, UniProt O95076 139-225), sequence (O95076 139-225): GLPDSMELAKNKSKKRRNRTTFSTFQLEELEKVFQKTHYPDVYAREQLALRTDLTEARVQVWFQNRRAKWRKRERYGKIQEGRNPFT
# [6] = biological target: T2, PAX4 (Homo sapiens, UniProt O43316 9-242, F177Y)
# T2 sequence: T1 sequence with V169Y
# [7] = biological target: PROP1 (Homo sapiens, UniProt O75360 56-141)
# PROP1 (Homo sapiens, UniProt O75360 56-141), sequence (O75360 56-141): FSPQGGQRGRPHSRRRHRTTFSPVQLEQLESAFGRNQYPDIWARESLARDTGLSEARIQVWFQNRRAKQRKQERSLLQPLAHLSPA
# [8] = biological target: HESX1 (Homo sapiens, UniProt Q9UBX0 95-180, R109Q)
# HESX1 (Homo sapiens, UniProt Q9UBX0 95-180, R109Q), sequence (Q9UBX0 95-180 R109Q): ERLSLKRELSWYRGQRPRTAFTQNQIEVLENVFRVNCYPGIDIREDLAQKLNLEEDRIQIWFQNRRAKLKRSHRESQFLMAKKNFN
# [9] = biological target: PROP1 (Homo sapiens, UniProt O75360 56-141, R99H)
# PROP1 (Homo sapiens, UniProt O75360 56-141, R99H), sequence (O75360 56-141 R99H): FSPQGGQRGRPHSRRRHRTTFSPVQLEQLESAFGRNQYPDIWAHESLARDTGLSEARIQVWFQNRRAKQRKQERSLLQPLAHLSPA
# [10] = biological target: VAX1 (Homo sapiens, UniProt Q5SQQ9 86-172)
# VAX1 (Homo sapiens, UniProt Q5SQQ9 86-172), sequence (Q5SQQ9 86-172): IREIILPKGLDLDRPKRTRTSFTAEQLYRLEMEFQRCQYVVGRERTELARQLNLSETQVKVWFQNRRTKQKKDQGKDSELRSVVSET
# [11] = biological target: ALX3 (Homo sapiens, UniProt O95076 139-225, L168Q)
# ALX3 (Homo sapiens, UniProt O95076 139-225, L168Q), sequence (O95076 139-225 L168Q): as the sequence (O95076 139-225) above, with L30Q counted along it
# [12] = biological target: HESX1 (Homo sapiens, UniProt Q9UBX0 95-180, P111T)
# HESX1 (Homo sapiens, UniProt Q9UBX0 95-180, P111T), sequence (Q9UBX0 95-180 P111T): as the sequence (Q9UBX0 95-180 R109Q) above, with Q15R, P17T counted along it
# [13] = biological target: HOXB9 (Homo sapiens, UniProt P17482 171-250, R186Q)
# HOXB9, sequence (P17482 171-250 R186Q): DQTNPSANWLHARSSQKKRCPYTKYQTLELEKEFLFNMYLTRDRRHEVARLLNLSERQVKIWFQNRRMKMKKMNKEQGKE
# [14] = biological target: HOXC9 (Homo sapiens, UniProt P31274 178-260, R222W)
# HOXC9, sequence (P31274 178-260 R222W): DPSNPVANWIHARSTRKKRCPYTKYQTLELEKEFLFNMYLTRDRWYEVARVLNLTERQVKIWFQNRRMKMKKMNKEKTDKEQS
# [15] = biological target: ALX3 (Homo sapiens, UniProt O95076 139-225, L168V)
# ALX3 (Homo sapiens, UniProt O95076 139-225, L168V), sequence (O95076 139-225 L168V): as the sequence (O95076 139-225) above, with L30V counted along it
# [16] = biological target: PROP1 (Homo sapiens, UniProt O75360 56-141, F88S)
# PROP1 (Homo sapiens, UniProt O75360 56-141, F88S), sequence (O75360 56-141 F88S): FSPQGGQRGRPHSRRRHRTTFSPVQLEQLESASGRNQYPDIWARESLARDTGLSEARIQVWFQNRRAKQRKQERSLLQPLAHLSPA
# [17] = biological target: MSX2 (Homo sapiens, UniProt P35548 130-214, F161Y)
# MSX2 (Homo sapiens, UniProt P35548 130-214, F161Y), sequence (P35548 130-214 F161Y): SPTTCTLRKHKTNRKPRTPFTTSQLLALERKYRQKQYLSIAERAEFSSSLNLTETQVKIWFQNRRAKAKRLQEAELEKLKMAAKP
# [18] = biological target: HESX1 (Homo sapiens, UniProt Q9UBX0 95-180, F115L)
# HESX1 (Homo sapiens, UniProt Q9UBX0 95-180, F115L), sequence (Q9UBX0 95-180 F115L): as the sequence (Q9UBX0 95-180 R109Q) above, with Q15R, F21L counted along it
# [19] = biological target: VAX1 (Homo sapiens, UniProt Q5SQQ9 86-172, T142I)
# VAX1 (Homo sapiens, UniProt Q5SQQ9 86-172, T142I), sequence (Q5SQQ9 86-172 T142I): as the sequence (Q5SQQ9 86-172) above, with T57I counted along it
# [20] = biological target: T3, PAX4 (Homo sapiens, UniProt O43316 9-242, R227W)
# T3 sequence: T1 sequence with V169F, R219W
# [21] = biological target: HOXA2 (Homo sapiens, UniProt O43364 129-215, Y150S)
# HOXA2 (Homo sapiens, UniProt O43364 129-215, Y150S), sequence (O43364 129-215 Y150S): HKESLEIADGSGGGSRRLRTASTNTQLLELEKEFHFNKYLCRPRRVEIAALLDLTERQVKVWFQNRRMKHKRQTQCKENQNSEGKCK
# [22] = biological target: HOXA7 (Homo sapiens, UniProt P31268 116-202, W177C)
# HOXA7, sequence (P31268 116-202 W177C): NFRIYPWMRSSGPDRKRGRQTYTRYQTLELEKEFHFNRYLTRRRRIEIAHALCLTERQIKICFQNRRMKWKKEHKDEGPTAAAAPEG
# [23] = biological target: NKX3-2 (Homo sapiens, UniProt P78367 192-278, P234S)
# NKX3-2 (Homo sapiens, UniProt P78367 192-278, P234S), sequence (P78367 192-278 P234S): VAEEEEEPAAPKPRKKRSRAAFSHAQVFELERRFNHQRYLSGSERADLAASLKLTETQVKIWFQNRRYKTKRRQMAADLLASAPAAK
# [24] = biological target: ALX1 (Homo sapiens, UniProt Q15699 118-204)
# ALX1, sequence (Q15699 118-204): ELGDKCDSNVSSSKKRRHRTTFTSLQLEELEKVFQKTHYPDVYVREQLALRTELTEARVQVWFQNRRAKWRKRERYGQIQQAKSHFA
# [25] = biological target: HOXA4 (Homo sapiens, UniProt Q00056 201-287, W262F)
# HOXA4 (Homo sapiens, UniProt Q00056 201-287, W262F), sequence (Q00056 201-287 W262F): as the sequence (Q00056 201-287) above, with W62F counted along it
# [26] = biological target: ALX3 (Homo sapiens, UniProt O95076 139-225, N203S)
# ALX3 (Homo sapiens, UniProt O95076 139-225, N203S), sequence (O95076 139-225 N203S): as the sequence (O95076 139-225) above, with N65S counted along it
# [27] = biological target: PRRX1 (Homo sapiens, UniProt P54821 80-166)
# PRRX1, sequence (P54821 80-166): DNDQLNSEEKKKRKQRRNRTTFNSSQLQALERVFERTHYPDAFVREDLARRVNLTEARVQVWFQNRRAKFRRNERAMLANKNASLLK
# [28] = biological target: HOXA2 (Homo sapiens, UniProt O43364 129-215)
# HOXA2 (Homo sapiens, UniProt O43364 129-215), sequence (O43364 129-215): as the sequence (O43364 129-215 Y150S) above, with S22Y counted along it
# [29] = biological target: VAX1 (Homo sapiens, UniProt Q5SQQ9 86-172, K157R)
# VAX1 (Homo sapiens, UniProt Q5SQQ9 86-172, K157R), sequence (Q5SQQ9 86-172 K157R): as the sequence (Q5SQQ9 86-172) above, with K72R counted along it
# [30] = biological target: HOXB6 (Homo sapiens, UniProt P17509 132-218)
# HOXB6, sequence (P17509 132-218): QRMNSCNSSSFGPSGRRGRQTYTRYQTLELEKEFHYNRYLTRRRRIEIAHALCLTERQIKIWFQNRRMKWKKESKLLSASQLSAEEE
# [31] = biological target: NKX3-2 (Homo sapiens, UniProt P78367 192-278)
# NKX3-2 (Homo sapiens, UniProt P78367 192-278), sequence (P78367 192-278): as the sequence (P78367 192-278 P234S) above, with S43P counted along it
sequence,measurement,setting,value
GCTAATTA,binding signal,[1],"10.9 upbm affinity estimate (log intensity, higher = more binding, comparable within an allelic series)"
same,binding signal,[2],"14.3 upbm affinity estimate (log intensity, higher = more binding, comparable within an allelic series)"
same,binding signal,[3],"12.1 upbm affinity estimate (log intensity, higher = more binding, comparable within an allelic series)"
same,binding signal,[4],"14.3 upbm affinity estimate (log intensity, higher = more binding, comparable within an allelic series)"
same,binding signal,[5],"13 upbm affinity estimate (log intensity, higher = more binding, comparable within an allelic series)"
same,binding signal,[6],"11.4 upbm affinity estimate (log intensity, higher = more binding, comparable within an allelic series)"
same,binding signal,[7],"12.1 upbm affinity estimate (log intensity, higher = more binding, comparable within an allelic series)"
same,binding signal,[8],"10.5 upbm affinity estimate (log intensity, higher = more binding, comparable within an allelic series)"
same,binding signal,[9],"12.3 upbm affinity estimate (log intensity, higher = more binding, comparable within an allelic series)"
same,binding signal,[10],"14 upbm affinity estimate (log intensity, higher = more binding, comparable within an allelic series)"
same,binding signal,[11],"11.4 upbm affinity estimate (log intensity, higher = more binding, comparable within an allelic series)"
same,binding signal,[12],"12.4 upbm affinity estimate (log intensity, higher = more binding, comparable within an allelic series)"
same,binding signal,[13],"11.5 upbm affinity estimate (log intensity, higher = more binding, comparable within an allelic series)"
same,binding signal,[14],"10.9 upbm affinity estimate (log intensity, higher = more binding, comparable within an allelic series)"
same,binding signal,[15],"11.2 upbm affinity estimate (log intensity, higher = more binding, comparable within an allelic series)"
same,binding signal,[16],"8.03 upbm affinity estimate (log intensity, higher = more binding, comparable within an allelic series)"
same,binding signal,[17],"13.8 upbm affinity estimate (log intensity, higher = more binding, comparable within an allelic series)"
same,binding signal,[18],"8.29 upbm affinity estimate (log intensity, higher = more binding, comparable within an allelic series)"
same,binding signal,[19],"14.1 upbm affinity estimate (log intensity, higher = more binding, comparable within an allelic series)"
same,binding signal,[20],"11.4 upbm affinity estimate (log intensity, higher = more binding, comparable within an allelic series)"
same,binding signal,[21],"10.8 upbm affinity estimate (log intensity, higher = more binding, comparable within an allelic series)"
same,binding signal,[22],"8.89 upbm affinity estimate (log intensity, higher = more binding, comparable within an allelic series)"
same,binding signal,[23],"11.7 upbm affinity estimate (log intensity, higher = more binding, comparable within an allelic series)"
same,binding signal,[24],"13.1 upbm affinity estimate (log intensity, higher = more binding, comparable within an allelic series)"
same,binding signal,[25],"13 upbm affinity estimate (log intensity, higher = more binding, comparable within an allelic series)"
same,binding signal,[26],"8.71 upbm affinity estimate (log intensity, higher = more binding, comparable within an allelic series)"
same,binding signal,[27],"13.7 upbm affinity estimate (log intensity, higher = more binding, comparable within an allelic series)"
same,binding signal,[28],"13.4 upbm affinity estimate (log intensity, higher = more binding, comparable within an allelic series)"
same,binding signal,[29],"14.2 upbm affinity estimate (log intensity, higher = more binding, comparable within an allelic series)"
same,binding signal,[30],"12.5 upbm affinity estimate (log intensity, higher = more binding, comparable within an allelic series)"
same,binding signal,[31],"11.7 upbm affinity estimate (log intensity, higher = more binding, comparable within an allelic series)"
